Shown is part of a subset that was picked to be rich in hits.
SF1 inhibitor: inhibitors of human SF-1, primary screen, cell-based, CHO-K1, Gal4-SF-1 LBD, luciferase luminescence; 65,000 tested, 0.55% active; inhibition, % at 10 µM; CHO-K1 Gal4-SF-1 LBD luciferase reporter; Steroidogenic factor 1 (Homo sapiens), Q13285;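 active = inhibition above the mean inhibition of all tested compounds plus 3 SD, cut at about 48% in these data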;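 also: 0% = SF-1 transfected cells with DMSO and 100% = mock-transfected cells lacking SF-1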
Target sequence (Q13285 whole entry, looked up, the tested form may be a part): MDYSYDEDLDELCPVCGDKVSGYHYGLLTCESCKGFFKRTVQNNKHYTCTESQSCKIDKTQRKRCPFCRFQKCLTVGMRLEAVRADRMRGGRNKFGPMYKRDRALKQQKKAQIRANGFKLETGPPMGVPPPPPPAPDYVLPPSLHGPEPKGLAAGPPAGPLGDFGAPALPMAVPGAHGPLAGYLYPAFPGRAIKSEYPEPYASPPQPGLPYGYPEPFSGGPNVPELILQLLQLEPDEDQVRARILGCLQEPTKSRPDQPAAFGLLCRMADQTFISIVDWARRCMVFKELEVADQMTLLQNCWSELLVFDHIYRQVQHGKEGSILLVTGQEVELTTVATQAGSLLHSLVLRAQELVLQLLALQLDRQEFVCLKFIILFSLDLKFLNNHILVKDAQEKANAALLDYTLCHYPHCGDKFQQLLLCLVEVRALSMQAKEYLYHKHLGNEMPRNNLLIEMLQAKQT
Numbers without * were called inactive.

SMILES	SF1 inhibitor
c1ccc(-c2ccc(-c3ccccn3)nn2)nc1	53*
Cc1ccc(-c2csc(N3CCC(NS(=O)(=O)c4ccc5c(c4)OCCO5)CC3)n2)cc1	53*
C=CCOc1ccc2c(c1)c(S(=O)(=O)c1ccc(C)cc1)cn2COC	22
CCOC(=O)c1sc(Nc2nc3c(OC)cccc3s2)nc1C	-64
COC(=O)c1cc(Br)c(=O)n(Cc2ccc3c(c2)OCO3)c1	-12
Cc1ccc(N2C(N)=NC(N)=NC23CCCC3)c(C)c1	-13
Clc1ccc2oc(-c3ccccn3)nc2c1	-59
CCOC(=O)c1ccc(N2Cc3cc(C)c(C)cc3C2)cc1O	0
CCSc1nnc(NC(=O)c2ccccn2)s1	55*
COc1cc(NC(=O)N[C@H](C(=O)O)C(C)C)cc(OC)c1	-17
CCN(CC)CCn1c(NCc2cccc(OC)c2)nc2ccccc21	3
COc1nc(OCCNC(=O)Nc2ccccc2)nc(N(C)C)n1	5
CCOC(OCC)P(=O)(c1ccccc1)c1ccccc1	-20
COc1ccc(-n2nnnc2SCC(=O)c2cc3ccccc3o2)cc1	-2
CCOC(=O)c1ccccc1NC(=O)COC(=O)C1=COCCO1	4
C=CCOC(=O)c1[nH]c2c(c1C)C(=O)CC(c1cc(OC)c(OC)c(OC)c1)C2 (centres undefined)	52*
COc1cccc(OCCN2CCN(c3ncnc4c3cnn4-c3ccccc3)CC2)c1	6
COc1cc(OC)cc(-c2cc3nc(C)c(CCC(=O)O)c(C)n3n2)c1	79*
O=C(NCc1ccccc1)N(Cc1cc2cc3c(cc2[nH]c1=O)OCCO3)CC1CCCO1 (centres undefined)	-21
c1coc(-c2nnc(NC3=NCCC3)o2)c1	-61
CCc1nc(C)c(-c2ccccc2)c(=O)[nH]1	-10
CS(=O)(=O)N1CCN(c2ccccc2NC(=O)Cc2ccccc2)CC1	1
O=S(=O)(C/C(=C/CO)S(=O)(=O)c1ccccc1)c1ccccc1	96*
O=C(Cc1ccccc1)NCCc1cn2ccsc2n1	-1
COc1ccc(CCNS(=O)(=O)c2ccccc2)cc1OC	13
SMILES	SF1 inhibitor
CCOP(=O)(c1c(F)c(F)c(F)c(F)c1F)C1(O)CCCCC1 (centres undefined)	0
CCC(C)(C(=O)NC1CCCC1)N(C(=O)c1cnccn1)c1c(C)n(C)n(-c2ccccc2)c1=O (centres undefined)	-11
CCOCCCNc1ccc(-c2ccccc2)nn1	-58
COc1cc2c(cc1NC(=O)c1ccc3c(c1)OCO3)oc1ccccc12	-54
O=C(Nc1ccc2c(c1)OCO2)C1COc2ccccc2O1 (centres undefined)	-11
CCCSc1nnc(Cn2c(=O)sc3ccccc32)n1-c1ccccc1	-4
Cc1cc(C)nc(SCCS(=O)Cc2ccc(Cl)cc2)n1 (centres undefined)	-1
Cc1csc(NC(=O)c2ccoc2C)n1	-56
COc1ccc(CCNc2oc(COc3ccccc3)nc2C#N)cc1	-5
CNC(=O)Cn1c(=O)n(C)c2ccccc21	15
CCCC(=O)Nc1cccc(C(=O)Nc2nccs2)c1	-22
CCn1nnnc1-c1ccc(OC)c(S(=O)(=O)N2CCCCC2)c1	-21
C/C(=N\O)c1ccc2c3c([nH]c2c1)CCCC3	-64
COc1ccc(C(=O)Nn2c(SCC(=O)NCC3CCCO3)nc3ccccc3c2=O)cc1 (centres undefined)	67*
Cn1c(N)c(C(=O)CSc2nc3ccccc3n2-c2ccccc2)c(=O)n(C)c1=O	-13
CCOC(=O)c1c(C)[nH]c(C(=O)Nc2ccc3c(c2)OCO3)c1C	-132
COc1cccc(NC(=O)N2CCC(N3CCCCC3)CC2)c1	21
O=c1[nH]c2ccc(Br)cc2c(-c2ccccc2)c1CN1CCOCC1	10
COc1ccccc1C(=O)NCc1ccc2c(c1)OCO2	28
O=S(=O)(NC1CCCCC1)c1cccc(-c2nnc(-c3ccccc3)o2)c1	8
CC1=C(C(=O)Nc2ccccn2)C(c2cccnc2)n2nnnc2N1 (centres undefined)	-9
CCC(NC(=O)Nc1nnc(C(F)(F)F)s1)(C(F)(F)F)C(F)(F)F	94*
COC(=O)NCc1ccc(S(=O)(=O)N2CCOCC2)cc1	-7
Cc1c(C(=O)N2CCCC2)oc2c1-c1[nH]ncc1CC2	7
Clc1ccc(-n2ncc3c(NCc4cccs4)ncnc32)cc1	-74
CC(NC(=O)C1CCC(=O)N1Cc1ccc(F)cc1)c1ccc2c(c1)OCCO2 (centres undefined)	-9
CCc1ccccc1NC(=O)CSc1nnc([C@@H]2CCCN2C(=O)OC(C)(C)C)o1	10
CCCCOc1ccc(S(=O)(=O)Nc2cccnc2)cc1	49*
